Laboratory results published in PubChem BioAssay (NCI).
Compounds without any hit were thinned out: in the full panel of roughly 83,000, 20% have a hit.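 Cell lines were cultured in 96-well plates, exposed to a single compound concentration, and assessed for percent growth 48 hours later.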 Values without a mark were called inactive. Activity calls are given as the source filed them. Rule for the calls: active = growth percent below 10; inactive = the rest.

System: HL-60(TB) leukemia
Assay: NCI-60 one-dose screen, 48 h (100 = growth as untreated, 0 = no growth, -100 = all killed)
Details: 10 µM unless noted

SMILES | growth
C#Cc1cc(C(=O)Nc2ccc(CNCCN3CCOCC3)c(C(F)(F)F)c2)ccc1C | 86%
Cn1ccnc1C(=O)/C=C/c1ccc(NC(=O)c2ccc(F)cc2)cc1 | 11.8%
Cc1ccc(NC(=O)/C=C/c2ccc(OCCCOc3ccc4c(C)cc(=O)oc4c3)cc2)cc1 | 98.5%
Nn1c(N/N=C/c2nc3ccccc3s2)n[nH]c1=S | 136%
Cc1ccc(/C(N)=N/C(N)=N/c2nc3ccccc3s2)cc1 | 81.6%
Cn1ccnc1C(=O)/C=C/c1ccc(NC(=O)Nc2ccc(Cl)cc2)cc1 | 44.2%
COc1ccc2[nH]cc(-c3csc4nc(-c5ccccc5)cn34)c2c1 | 13.9%
C=CCN(C)S(=O)(=O)/N=C1\NC(=O)NC1=C(Cl)Cl | -51.7% (active)
C=C1C(=O)O[C@@H]2C[C@@H](C)/C=C\C(=O)[C@](C)(OC(C)=O)C[C@H](OC(=O)/C(C)=C\C)[C@@H]12 | -3.8% (active)
CC(=O)c1nnn(-c2c(C(=O)n3nc(C)cc3C)sc(=S)n2-c2ccccc2)c1C | 110%
OC1CCc2c(-c3ccc4ncnc(N5CCc6cc(F)c(Cl)cc65)c4c3)cncc21 (stereo not given) | 34.3%
CC[C@]12C=CCN3CC[C@@]4(c5ccc(OC)cc5N(C)[C@H]4[C@@](O)(C(=O)OC)[C@@H]1OC(=O)CCN1CCc4ccccc4C1)[C@@H]32 | 80.4%
O=C1Nc2ccccc2/C1=N\c1nnc(-c2ccccc2)o1 | 99.6%
Cn1ccnc1C(=O)/C=C/c1ccc(CNC(=O)c2ccc(F)cc2)cc1 | -4.42% (active)
COc1cc2c3c(cc4c5c(ccc4c3c1OC)OCO5)N(CCN(C)C)C2=O | -17.1% (active)
COc1cc(-c2nc(-c3ccccc3)[nH]c2-c2ccnc(NCCCNS(=O)(=O)c3ccc(C)cc3)n2)ccc1F | 93.4%
O=[N+]([O-])c1ccc(NC(=S)NNC(=S)Nc2ccc(F)cc2)cc1 | 84.8%
NS(=O)(=O)c1ccc(Nc2nc(SCC(=O)c3ccc(Cl)cc3)nc3c2CCCC3)cc1 | 59.3%

SMILES | growth
Clc1ccc2[nH]cc(-c3nn4cc(-c5cccnc5)nc4s3)c2c1 | 86.2%
CO/N=C1\CCc2c(sc(NC(=O)c3cccc(C(F)(F)F)c3)c2C(N)=O)C1 | 70.3%
Cc1ccc2c(c1)Oc1nc(N)c(C#N)c(N)c1C2Sc1ccc(F)cc1 (stereo not given) | -51.7% (active)
N=c1c2cc(-c3ccccc3)oc2ncn1/N=C/c1ccc(Br)cc1 | 109%
O=C(CN1CCN(c2cc(=O)n(-c3ccccc3)c3ccccc23)CC1)Nc1ccc(F)cc1 | 47.7%
CN(C)CCCOc1c2ccc(Cl)cc2nc2c1oc1ccc(Cl)cc12 | 18.9%
C[C@H]1OCC2(CCN(c3cnc(C(=O)Nc4cc(F)cc5cccnc45)cn3)CC2)[C@H]1N | 18.9%
COc1cc2oc(-c3cccc(C(=O)N[C@@H](CC(C)C)C(=O)OC(C)(C)C)c3)cc(=O)c2c(OC)c1OC | 76.8%
CNc1ncc2cc(-c3ccc(-c4ncccc4F)cc3Cl)c(=O)n(CC3OCC(N)CO3)c2n1 (stereo not given) | 20.5%
CCCCSc1nnc(-c2ccc(-c3ccc(Cl)cc3)nc2C)o1 | 91.9%
CNC(=O)c1cc(Oc2ccc3nc(NC(=O)c4cc(C)cc(C)c4)sc3c2)ccn1 | 70.4%
Cn1cc(-c2nn3cc(-c4ccncc4)nc3s2)c2cc(F)ccc21 | -1.16% (active)
CS(=O)c1nccc(-c2c(-c3ccc(F)c(OCCc4ccc(F)cc4)c3)nc3sccn23)n1 (stereo not given) | -13.4% (active)
CCCCCCCCCCCC(=O)NC(C)(C)C(=O)N1CCCC1C(=O)NC(C)(C)C(=O)NC(C)(C)C(=O)N1CCCC1C(=O)NC(C)(C)C(=O)NC(C)(C)C(=O)N1CCCC1C(=O)NC(C)C(=O)NCCC(=O)NC(C)C(=O)NC(C)(C)C(=O)NC(C)(C)C(=O)NC(C)(C)C(=O)NCCC(=O)NC(C)(C)C(=O)NC(C)(C)C(=O)NC(C)(C)C(=O)NC(C)C(=O)NCCC(=O)O (stereo not given) | -66.3% (active)
Cc1ccccc1N1CCN(C2=C(Cl)C(=O)c3ncccc3C2=O)CC1 | 4.21% (active)
N#Cc1c(-c2cccs2)cc(-c2cnccn2)nc1SCC(=O)c1ccc(F)cc1 | 131%
COc1ccc(NC2=C(Cl)C(=O)C(C)=C(C)C2=O)cc1OC | 88.4%
